Results from PubChem BioAssay (NCI).
About 83,000 compounds went through this panel and 20% of them were active in at least one assay; those are over-represented in the sample as a whole.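 The test compound was applied at a single concentration to cells in 96-well plates for 48 hours, and percent growth was recorded.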 Values without a mark were called inactive. Calls of active or inactive are those of the source. The calls were made as follows: active = growth percent below 10; inactive = the rest.

Assays:
Experiment in all cases: NCI-60 one-dose screen, 48 h (100 = growth as untreated, 0 = no growth, -100 = all killed)
Conditions in all cases: 10 µM unless noted
NCI-H23 lung = test system: NCI-H23 lung
NCI-H226 lung = test system: NCI-H226 lung
NCI-H322M lung = test system: NCI-H322M lung
HOP-62 NSCLC = test system: HOP-62 NSCLC
NCI-H460 lung = test system: NCI-H460 lung
HOP-92 NSCLC = test system: HOP-92 NSCLC
NCI-H522 lung = test system: NCI-H522 lung
A549/ATCC NSCLC = test system: A549/ATCC NSCLC
786-0 renal = test system: 786-0 renal
COLO 205 colon = test system: COLO 205 colon

| SMILES | growth (NCI-H23 lung) | growth (NCI-H226 lung) | growth (NCI-H322M lung) | growth (HOP-62 NSCLC) | growth (NCI-H460 lung) | growth (HOP-92 NSCLC) | growth (NCI-H522 lung) | growth (A549/ATCC NSCLC) | growth (786-0 renal) | growth (COLO 205 colon) |
| --- | --- | --- | --- | --- | --- | --- | --- | --- | --- | --- |
| CCc1n(Cc2ccc3ccccc3n2)cc[n+]1Cc1ccc2ccccc2n1 | 16% | 48.4% | 73.1% | 40.9% | 34.8% | -11.9% (active) | -3.51% (active) | 57.4% | 77.6% | -38.9% (active) |
| CN1CCN(Cc2ccc(NC(=O)c3cncc(C#Cc4cnc5ccc(Cl)nn45)c3)cc2C(F)(F)F)CC1 | -29.5% (active) | -58.3% (active) | -14.2% (active) | -15.7% (active) | -47.3% (active) | -16.3% (active) | -12.8% (active) | 4.24% (active) | -53% (active) | -46.1% (active) |
| Cc1nc2ccccc2c(/C=C/c2ccccc2)c1C(=O)/C=C/c1ccccc1 | 28.7% | 65.1% | 43.8% | 6.52% (active) | -20.8% (active) | 79.6% | 15.9% | 23.2% | 31.5% | 15.7% |
| CCS/C(Nc1ccccc1)=C(\C#N)C(=O)Nc1ccc(OC)cc1 | 48.3% | 57.9% | 51.6% | 34.2% | 10.1% | 44.5% | 0.635% (active) | 34.6% | 39.5% | 17.5% |
| CCOc1ccc(-n2nc(C(=O)NCc3ccccc3OC)nc2-c2cc(OC)c(OC)c(OC)c2)cc1 | 60.7% | 62.5% | 52.4% | 62.2% | 30.5% | 29% | 35.7% | 34.5% | 41.5% | 30.3% |
| Cc1ccc(/C=C(\C#N)n2nnc3cc(F)c(F)cc32)cc1 | 27.1% | 47.6% | 4.87% (active) | 23.1% | 22% | -5.1% (active) | 1.39% (active) | 10.1% | -26.8% (active) | -27.9% (active) |
| Cc1ccnc(Nc2ccc([N+](=O)[O-])c(NCCN3CCOCC3)n2)c1 | 42% | 24.5% | 50.2% | 40.8% | 6.8% (active) | 138% | 20.9% | 19.6% | 24.8% | -45.4% (active) |
| CCN(CC)Cc1cc(Nc2ccnc3cc(Cl)ccc23)ccc1O | 99.2% | 105% | 89.7% | 89.4% | 96.8% | 88.5% | 91.2% | 107% | 96.8% | 81.5% |
| C=C1C(=O)O[C@H]2[C@H]1CC/C(COC(=O)/C=C\C(=O)NCc1ccc(Cn3c(=O)sn(CCCCC)c3=O)cc1)=C\CC[C@@]1(C)O[C@@H]21 | 87.4% | 104% | 101% | 104% | 97.8% | 89.7% | -7.84% (active) | 97.5% | 62.8% | 19.3% |
| C[C@@H]1O[C@@H](O[C@@H]2C[C@H](c3ccc4c(c3O)C(=O)C3=C(C4=O)[C@@]4(O)C(=O)C[C@](C)(O)C[C@@]4(O)C=C3)O[C@H](C)[C@H]2O)CC[C@@H]1O[C@H]1C[C@@H](O)[C@H](O)[C@@H](C)O1 | 100% | 116% | 106% | 113% | 105% | 149% | 41.5% | 95.3% | 103% | -19.1% (active) |
| COC(=O)C(Cc1ccccc1)NC(=O)c1ccc(NC(=O)c2[nH]c(C)c(Cl)c2Cl)c(OC(C)C)c1 (stereo not given) | 70% | 88.6% | 102% | 90.3% | 6.05% (active) | 101% | 93.9% | 6.57% (active) | 39.5% | 102% |
| Cc1ccc(-c2csc(NC(=O)c3ccccc3CN3C(=O)c4ccccc4C3=O)n2)cc1 | 93.3% | 92% | 95.1% | 99.1% | 109% | 89.6% | 82.1% | 86.4% | 95.8% | 103% |
| OCCNCCNC(Cc1ccc(Cl)cc1)c1ccccc1 (stereo not given) | 96.2% | 98.1% | 93.1% | 72.2% | 107% | 38.4% | 64.1% | 88.1% | 57.5% | 70% |
| CC(C)(C)c1cc(Cl)c(O)c(CNCCO)c1 | 112% | 98.5% | 118% | 101% | 101% | 90.8% | 106% | 109% | 102% | 112% |
| CN(Cc1cc(Br)cc(Br)c1O)Cc1cc(Br)cc(Br)c1O | 36.9% | 52% | 26.4% | 30.9% | 19.1% | 32.3% | 3.36% (active) | 36.8% | 39.9% | 84% |
| COc1cc2c(c(OC)c1OC)C(=O)CC(c1cccc(NC(=O)c3ccc(C#N)cc3)c1)O2 (stereo not given) | 70.6% | 68.3% | 91.4% | 73.6% | 85.6% | 67.6% | 46.6% | 77.4% | 91.9% | 90.6% |
| COc1cccc(CCNc2ncnc3c2ncn3Cc2nnc3c4ccccc4c(Cl)nn23)c1 | 70.1% | 66.6% | 52.8% | 57.5% | 61.5% | 42.7% | 5.17% (active) | 77.8% | 57.7% | 90.9% |
| CCCn1cnc2c(c1=N)C(c1ccc(F)cc1)c1sc3c(F)cccc3c1O2 (stereo not given) | 70.1% | 74.7% | 78.1% | 52.4% | 18.7% | 67.5% | 4.15% (active) | 48.1% | 40.9% | 86.4% |
| CN(Cc1ccccc1)c1nc(Cl)c(C2CC(c3ccccc3)=NN2c2ccccc2)s1 (stereo not given) | 88.3% | 89% | 97.6% | 84.5% | 101% | 86% | 77.8% | 85.7% | 93.9% | 105% |
| O=C(N=Nc1c(O)[nH]c2ccccc12)Nc1ccc(F)cc1 | 96.8% | 91.7% | 93.8% | 83.2% | 108% | 94% | 78.5% | 87.5% | 97.3% | 103% |
| CSc1nn2c(-c3ccc4ccccc4c3)ccnc2c1C#N | 33.1% | 24.9% | 56.2% | 18.6% | -29.6% (active) | 33.8% | -23.4% (active) | 5.43% (active) | 22.2% | 17% |
| FC(F)(F)Oc1cccc(-c2cnc3ccc(-c4ccncc4)nn23)c1 | 15.6% | 33.5% | 27.4% | 20.2% | 17.6% | 17.4% | 1.55% (active) | 11.5% | 21.1% | 16.1% |
| COc1ccc2nc(Cl)c(/C=C3\CC(c4ccccc4)=NN(c4ccccc4)C3=O)cc2c1 | 78.8% | 55.6% | 74.6% | 48.4% | 67.8% | -20.3% (active) | 65.6% | 65.2% | -4.27% (active) | 99.3% |
| Cc1c(CN)cc(-c2ccc(Cl)cc2)n1-c1ccccc1 | 73.8% | 38.4% | 88.4% | 91.6% | 75.5% | 90.1% | 68% | 75.2% | 90.8% | 110% |
| CC(=O)OC[C@]12CC[C@@H]([C@@H](C)c3nnc(-c4ccncc4)o3)[C@@H]1[C@H]1CC[C@@H]3[C@@]4(C)CC[C@H](OC(C)=O)C(C)(C)[C@@H]4CC[C@@]3(C)[C@]1(C)CC2 | 82% | 60.6% | 95.9% | 98.4% | 58.6% | 66.1% | 76.2% | 62.5% | 80.4% | 82.4% |
| Nc1[nH]n2cc(-c3ccc(F)cc3)nc2c1N=Nc1ccc(S(N)(=O)=O)cc1 | 80.9% | 88.4% | 41.9% | 90.7% | 58.8% | 74.9% | 55.3% | 84.6% | 68.1% | 95.1% |
